Where a name gives a salt, the structure may show the parent alone. ± gives the standard deviation of the averaged measurements.

The experiment concerns Toxoplasma gondii RH (in HFF). The experiment in a line: parasite growth relative to the screen mean (all compounds = 100%); higher = less inhibition of parasite growth. The settings on record: 5 µM; 72 h; oxygen 21 %. In outline:
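Values give growth relative to the screen mean. The screen mean (all compounds) is set at 100%, and two screens were averaged. Compounds at 5 µM final were placed on confluent human foreskin fibroblasts, which were infected within 2 h with RH β-Gal–GFP Toxoplasma (MOI 1:5) and kept 72 h at 21% O2 before a CPRG β-Gal readout against in-plate standard curves.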
For `COc1ccc2c3c1O[C@H]1C[C@@H](O)C=C[C@@]31CCN(C)C2` [Galanthamine hydrobromide], the parasite growth is 138 ± 30%.
Compound `O=C(Nc1ccccc1)N[C@@H]1C[C@@H](C(=O)O)Nc2cc(Cl)cc(Cl)c21` yielded a parasite growth of 104 ± 3.9%.
With `COc1ccc([C@@H]2CNC(=O)C2)cc1OC1CCCC1` [(R)-(-)-Rolipram] the figure was 106 ± 6%; with `CCC(=O)O[C@]1(C(=O)SCF)[C@H](C)C[C@H]2[C@@H]3C[C@H](F)C4=CC(=O)C=C[C@]4(C)[C@@]3(F)[C@@H](O)C[C@@]21C` [Fluticasone propionate], 59.2 ± 34%.
`O=C(c1ccc(F)cc1)C1CCN(CCn2c(=O)[nH]c3ccccc3c2=O)CC1` [Ketanserin tartrate]: the parasite growth is 183 ± 33%.
The figure for `C1CCC2(CC1)CCNCC2` [4,4-Pentamethylenepiperidine hydrochloride] is 107 ± 22%; for `COc1cc(COc2cc(N)c(Cl)cc2C(=O)CCC2CCN(CCNS(C)(=O)=O)CC2)cc(OC)c1` it is 28.1 ± 16%; for `CC[N+](C)(CC)CC(=O)Nc1c(C)cccc1C` [N-Methyllidocaine iodide] it is 119 ± 24%.
In the case of `CC1(C)Oc2ccc(C#N)cc2[C@@H](N2CCCC2=O)[C@@H]1O` [Levcromakalim], the parasite growth was 158 ± 31%.
In the case of `COc1ccc(-c2nc(C(=O)N3CCN(C)CC3)sc2-c2ccc(OC)cc2)cc1`, the parasite growth came out at 112 ± 21%.
`N#C/C(=C\c1ccc(O)c(O)c1)C(=O)NCCCCc1ccccc1` gave a parasite growth of 155 ± 18%.
With `FC(F)(F)c1ccc(/C=C/c2nc(COc3ccc(CCCCn4ccnn4)cc3)co2)cc1`, the parasite growth stood at 36 ± 14%.
In turn, `CCCCCCN(CCCCCC)C(=O)Cc1c(-c2ccc(Cl)cc2)[nH]c2ccc(Cl)cc12` yielded a parasite growth of 175 ± 22%.

These data come from the supplement of paper PMC4894684.
